Here are results for 6 molecules from PubChem BioAssay (Tox21).

Structures are written as SMILES. Several values for one entry are separate records, joined by “and”; a condition that tells them apart may be missing. Equal entries are not always repeated. Results filed as inconclusive are left out. Where a structure was tested more than once in an assay, its records may differ in their call. Activity calls are given as the source filed them. Unless noted, the call rests on the fitted dose curve; in most records, active means well fitted curve in the direction sought with a large enough effect in the repeat runs; inconclusive means weak or mixed curves; inactive means no such curve, though single readings can be large; an effect the other way counts as inactive or inconclusive.

The target in experiment [1] is Luciferin 4-monooxygenase (Photinus pyralis) (UniProt P08659). Nature of the experiment: qHTS assay to identify small molecule inhibitors of firefly luciferase (AID 1224835). Further: nearly all actives have a fitted effect of over 25% in size. Further: potency means the concentration at half of the fitted maximal effect. An outline of the steps:
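Biochemical qHTS: compounds run as interplate titrations against purified firefly enzyme, with D-luciferin and ATP each at its KM concentration. Light output recorded by CCD imaging.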
In general terms: Quantitative high-throughput screening tests each substance at several concentrations.

Experiment [2] is described as follows: qHTS assay to identify small molecule agonists of the constitutive androstane receptor (CAR) signaling pathway - cell viability counter screen (AID 1224836). Further: nearly all actives have a fitted effect of over 45% in size. An outline of the steps: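 HepG2 cells stably carrying hCAR and a CYP2B6-2.2kb reporter; 15-concentration compounds plus PK11195 (final 0.75 uM), 23 hr at 37 C/5% CO2. Viability read by CellTiter-Fluor fluorescence.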

Experiment [3] is described as follows: qHTS assay to identify small molecule antagonists of the constitutive androstane receptor (CAR) signaling pathway - cell viability counter screen (AID 1224837). Further: nearly all actives have a fitted effect of over 45% in size. An outline of the steps:
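HepG2 cells stably expressing hCAR and a CYP2B6-2.2kb reporter were plated and pre-incubated 4 hr at 37 C/5% CO2, then given compounds at 15 concentrations plus 50 nM CITCO (final). After 23 hr, viability was read by CellTiter-Fluor fluorescence.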

Experiment [4] addresses Nuclear receptor subfamily 1 group I member 3 (Homo sapiens) (UniProt Q14994). Nature of the experiment: qHTS assay to identify small molecule antagonists of the constitutive androstane receptor (CAR) signaling pathway (AID 1224838). Further: nearly all actives have a fitted effect of over 40% in size. An outline of the steps:
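HepG2 cells stably co-transfected with hCAR and a CYP2B6-2.2kb luciferase reporter were seeded 4 h before compound addition at 15 concentrations. Cells were stimulated with 50 nM CITCO (final) for 24 h at 37 C; luciferase luminescence was then read.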

Experiment [5] has the same target. Nature of the experiment: qHTS assay to identify small molecule agonists of the constitutive androstane receptor (CAR) signaling pathway (AID 1224839). Further: nearly all actives have a fitted effect of over 15% in size. Further: potency means the concentration at half of the fitted maximal effect. An outline of the steps: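 HepG2 cells stably co-transfected with hCAR and a CYP2B6-2.2kb luciferase reporter; compounds at 15 concentrations with 0.75 uM PK11195 present. After 24 hr at 37 C, luciferase read by ONE-Glo luminescence.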

Experiment [6] can be described thus: qHTS assay to identify small molecule antagonists of the estrogen related receptor signaling pathway with the pleiotropic PPARgamma coactivator (PGC) from Tox21 10K library (AID 1224841; call rule not given here; further: actives are mostly falling curves and most rising ones were filed inactive; nearly all actives have a fitted effect of over 50% in size; further: potency means the concentration at half of the fitted maximal effect). An outline of the steps: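 PGC/ERR reporter cells were seeded at 2,000 cells/well and held 6 hours at 37 C/5% CO2 before pin-tool addition of compounds in DMSO. After 18 hours at 37 C, One-Glo was added and luminescence read after 30 minutes at room temperature.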

Experiment [7] in a line: qHTS assay to identify small molecule agonists of the estrogen related receptor signaling pathway with the pleiotropic PPARgamma coactivator (PGC) from Tox21 10K library (AID 1224842). Further: nearly all actives have a fitted effect of over 15% in size. An outline of the steps:
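PGC/ERR reporter cell line, 2,000 cells per well, incubated 6 h at 37 C before 23 nL compound in DMSO was added. After 18 h at 37 C, One-Glo luminescence read following 30 min at room temperature.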

For experiment [8], the target named is Thyrotropin receptor (Homo sapiens) (UniProt P16473). Briefly: qHTS assay to identify small molecule agonists of the thyroid stimulating hormone receptor (TSHR) signaling pathway (AID 1224843; calls by dose curve; further: nearly all actives have a fitted effect of over 45% in size). An outline of the steps: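 Steps: seed 800 TSHR-HEK293 cells per well; add test compound and hold 30 min at ambient temperature; dispense cAMP-d2 then anti-cAMP cryptate; incubate 1 h at ambient; measure fluorescence intensity.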

Experiment [9] can be described thus: qHTS assay to identify small molecule agonists of the hypoxia (HIF-1) signaling pathway - cell viability counter screen (AID 1224844; calls by dose curve; further: nearly all actives have a fitted effect of over 50% in size; further: potency means the concentration at half of the fitted maximal effect). An outline of the steps:
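HRE-bla ME-180 cells in medium with 0.5% dialyzed FBS were preincubated 5 hrs at 37C, exposed to compounds for 17 hrs, then viability was read as CellTiter-Glo luminescence after 30 min at room temperature, in the reporter wells.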

A short description of experiment [10]: qHTS assay to identify small molecule agonists of the hypoxia (HIF-1) signaling pathway (AID 1224846; active means well fitted activation curve with a large enough effect in the signal ratio in the repeat runs, not every such curve was filed as active; the % refers to the signal ratio). An outline of the steps:
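HRE-bla ME-180 cells (beta-lactamase reporter under hypoxia response element) were plated at 2,000 cells/well in medium with 0.5% dialyzed FBS, rested 5 hrs, then given compounds in DMSO for 17 hrs at 37C, 5% CO2. Reporter induction was read with CCF4-AM FRET substrate.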

Experiment [11] is described as follows: qHTS assay to identify small molecule agonists of H2AX - cell viability counter screen (AID 1224847; calls by dose curve; further: top concentration of the series differs between compounds; nearly all actives have a fitted effect of over 30% in size). An outline of the steps: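 CHO-K1 cells plated overnight at 37C, then exposed 3 h at 37C to compounds at 15 concentrations (0.76% DMSO final). Viability by CellTiter-Glo luminescence after 30 min at room temperature.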
A short description of experiment [12]: qHTS assay to identify small molecule antagonists of the estrogen related receptor (ERR) signaling pathway from Tox21 library (AID 1224848). Further: nearly all actives have a fitted effect of over 50% in size. An outline of the steps: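 Luminescent reporter read-out (ONE-Glo) from NTP's ERR cell line after 18 h treatment at 37 C with DMSO-dissolved Tox21 compounds; cells pre-plated 6 h beforehand at 2,000 per well.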
Experiment [13] can be described thus: qHTS assay to identify small molecule agonists of the estrogen related receptor (ERR) signaling pathway from Tox21 library (AID 1224849; calls by dose curve; further: nearly all actives have a fitted effect of over 15% in size). To be noted: ERR reporter cell line, ONE-Glo luciferase, 18 h; at 92.4 µM (top of the series). An outline of the steps:
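ERR reporter cell line (NTP) seeded, rested 6 h at 37 C/5% CO2, then pinned with Tox21 compounds in DMSO. After 18 h at 37 C, ONE-Glo luciferase luminescence was read following 30 min at room temperature.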

The nature of experiment [14]: qHTS RealTime-Glo MT Cell Viability Assay in HepG2 cells - 24 hour (AID 1224867). Further: nearly all actives have a fitted effect of over 50% in size. An outline of the steps: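 HepG2 suspension premixed with RealTime-Glo reagents is plated at 600 cells per well and left 5 h at 37 C/5% CO2. Compounds in DMSO then go in, and bioluminescence reflecting viable cell number is recorded over 40 h.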
The nature of experiment [15]: qHTS RealTime-Glo MT Cell Viability Assay in HEK293 cells - 32 hour (AID 1224868). Further: nearly all actives have a fitted effect of over 50% in size. Further: potency means the concentration at half of the fitted maximal effect. An outline of the steps:
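Reads taken at 0, 8, 16, 24, 32 and 40 h from the same wells. HEK293 cells (600/well) carried RealTime-Glo reagents from seeding, with compound added after a 5 h settle at 37 C.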

Experiment [16] is described as follows: A CellTox Green Cytotoxicity Assay to monitor cytotoxicity in HEK293 cells - 0 hour (AID 1224869). Further: nearly all actives have a fitted effect of over 50% in size. An outline of the steps: (§1)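 HEK293 cells premixed with CellTox Green dye were seeded at 600 cells/well and left 5 h at 37 C/5% CO2 before pin transfer of 23 nL compound in DMSO. Fluorescence from dye bound to dead-cell DNA was read during 40 h treatment.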
The nature of experiment [17]: qHTS RealTime-Glo MT Cell Viability Assay in HepG2 cells - 40 hour (AID 1224870). Further: nearly all actives have a fitted effect of over 50% in size. An outline of the steps: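 HepG2 cells (600/well) mixed with RealTime-Glo MT reagent, settled 5 h at 37 C/5% CO2 before compound addition. Nonlytic NanoLuc luminescence from viable-cell prosubstrate reduction read repeatedly during 40 h treatment at 37 C.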
A short description of experiment [18]: A CellTox Green Cytotoxicity Assay to monitor cytotoxicity in HEK293 cells - 40 hour (AID 1224871). Further: nearly all actives have a fitted effect of over 45% in size. Further: potency means the concentration at half of the fitted maximal effect. An outline of the steps:
as §1

The nature of experiment [19]: qHTS assay to identify small molecule antagonists of the estrogen related receptor signaling pathway with the pleiotropic PPARgamma coactivator (PGC) from Tox21 10K library - cell viability counter screen (AID 1224840; active means well fitted cell-killing curve with a large enough effect in the repeat runs, not every such curve was filed as active; further: nearly all actives have a fitted effect of over 40% in size). An outline of the steps: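 PGC/ERR cells were seeded at 2,000 cells/well and left 6 hours at 37 C/5% CO2 before pin-tool addition of compounds in DMSO. After 17.5 hours at 37 C, CellTiter-Fluor was added and fluorescence read 30 minutes later.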

A short description of experiment [20]: qHTS assay to identify small molecule agonists of H2AX (AID 1224845; active means well fitted activation curve with a large enough effect in the signal ratio in the repeat runs, not every such curve was filed as active; the % refers to the signal ratio; further: potency means the concentration at half of the fitted maximal effect). An outline of the steps: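 Wild-type CHO-K1 cells, plated overnight, exposed 3hr at 37C to 15 concentrations (0.76% DMSO final). Lysed, then HTRF anti-pH2AX (S139) cryptate and anti-H2AX-d2 antibodies, 24 hr room temperature; 665/620 nm emission read.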
On the % scale 0 is the no-effect control and ±100 the full control effect.

Sequence of Thyrotropin receptor (Homo sapiens) (P16473 whole entry, looked up): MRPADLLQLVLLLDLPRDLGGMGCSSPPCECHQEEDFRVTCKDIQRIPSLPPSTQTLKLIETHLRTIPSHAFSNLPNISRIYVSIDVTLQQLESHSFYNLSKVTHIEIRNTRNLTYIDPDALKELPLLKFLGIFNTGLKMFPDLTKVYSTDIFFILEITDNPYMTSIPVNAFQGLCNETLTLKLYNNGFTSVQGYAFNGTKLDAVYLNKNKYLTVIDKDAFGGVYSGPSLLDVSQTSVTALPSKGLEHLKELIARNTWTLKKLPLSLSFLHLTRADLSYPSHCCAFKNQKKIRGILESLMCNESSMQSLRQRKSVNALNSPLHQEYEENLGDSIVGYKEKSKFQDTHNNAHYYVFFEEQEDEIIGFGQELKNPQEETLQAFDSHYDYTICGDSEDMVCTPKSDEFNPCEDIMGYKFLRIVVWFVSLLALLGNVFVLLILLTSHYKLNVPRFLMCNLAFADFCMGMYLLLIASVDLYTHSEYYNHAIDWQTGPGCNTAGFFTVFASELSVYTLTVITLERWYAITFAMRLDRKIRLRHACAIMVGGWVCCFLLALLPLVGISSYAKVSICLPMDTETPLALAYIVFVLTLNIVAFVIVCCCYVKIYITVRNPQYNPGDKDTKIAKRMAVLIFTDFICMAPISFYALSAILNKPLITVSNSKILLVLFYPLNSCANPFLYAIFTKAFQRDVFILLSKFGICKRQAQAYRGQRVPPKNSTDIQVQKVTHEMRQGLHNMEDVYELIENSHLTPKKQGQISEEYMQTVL
Sequence of Luciferin 4-monooxygenase (Photinus pyralis) (P08659 whole entry, looked up): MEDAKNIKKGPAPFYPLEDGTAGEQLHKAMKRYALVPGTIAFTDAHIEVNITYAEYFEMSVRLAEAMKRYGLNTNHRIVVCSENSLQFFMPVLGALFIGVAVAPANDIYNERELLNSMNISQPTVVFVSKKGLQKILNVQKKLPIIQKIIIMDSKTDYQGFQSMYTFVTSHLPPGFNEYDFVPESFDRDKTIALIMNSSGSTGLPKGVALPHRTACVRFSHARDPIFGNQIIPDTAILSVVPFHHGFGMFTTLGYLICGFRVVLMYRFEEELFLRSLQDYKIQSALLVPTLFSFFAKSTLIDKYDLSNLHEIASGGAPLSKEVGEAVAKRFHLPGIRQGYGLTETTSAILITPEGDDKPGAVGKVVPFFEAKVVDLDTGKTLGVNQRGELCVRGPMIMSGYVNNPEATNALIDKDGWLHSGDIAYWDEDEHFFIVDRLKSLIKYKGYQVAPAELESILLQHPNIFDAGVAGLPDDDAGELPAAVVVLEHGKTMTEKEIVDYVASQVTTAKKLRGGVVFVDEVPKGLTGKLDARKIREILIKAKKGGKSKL
Sequence of Nuclear receptor subfamily 1 group I member 3 (Homo sapiens) (Q14994 whole entry, looked up): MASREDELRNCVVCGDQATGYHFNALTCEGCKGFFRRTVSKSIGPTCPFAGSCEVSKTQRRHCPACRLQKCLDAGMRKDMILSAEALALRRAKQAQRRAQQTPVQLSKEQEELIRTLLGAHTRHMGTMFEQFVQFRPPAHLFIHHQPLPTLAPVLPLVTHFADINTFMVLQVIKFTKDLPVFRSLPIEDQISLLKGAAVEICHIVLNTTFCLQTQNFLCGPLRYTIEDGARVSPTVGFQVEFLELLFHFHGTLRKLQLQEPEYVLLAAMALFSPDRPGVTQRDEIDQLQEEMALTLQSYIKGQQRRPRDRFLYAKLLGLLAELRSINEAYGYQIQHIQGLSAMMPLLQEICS

Take `c1ccc2cc3ccccc3cc2c1`: the Potency entry in experiment [1], in experiment [2], in experiment [3], in [4], in [6] and in [7] was “inactive” throughout. For the same molecule, the Potency entry in [8], in experiment [9], in experiment [11], in [12], in experiment [14] and in experiment [15] was “inactive” in each case. The Potency entry in [16], in experiment [17] and in [18] was “inactive” throughout. For the same molecule, the Potency in experiment [5] is 19.9 µM (active) and 21.7 µM (active). In addition, the molecule was classed as inactive in experiment [10]. The activity change, positive = activation in experiment [13] was 6.4% (inactive) and 19.8% (active).

On to `CCOC(=O)C(C)Oc1ccc(Oc2cnc3cc(Cl)ccc3n2)cc1` (stereo not drawn), for which the Potency entry in experiment [1], in experiment [2], in [3], in experiment [4], in experiment [5] and in experiment [19] was “inactive” throughout. The Potency entry in experiment [9], in experiment [20], in experiment [14], in [16] and in experiment [17] was “inactive” throughout. Further, the molecule was classed as inactive in [10]. In addition, the Potency is 39.9 µM (active) in [15]; “inactive and 1.29 µM (active)” in [18].

With `CCC(Cc1c(I)cc(I)c(N)c1I)C(=O)O` (stereo not drawn), the Potency result in experiment [1], in experiment [2], in experiment [3], in experiment [4], in experiment [8] and in [20] was “inactive” each time. The Potency entry in [11], in experiment [14], in experiment [15], in experiment [16] and in experiment [18] was “inactive” in each case. The Potency in experiment [5] was 47 µM (active); in [9], 42.3 µM (active) and 15.1 µM (active). For the same molecule, in [10], the call was inactive.

Turning to `O=C(O)CCCCCCCCCCCC(=O)O`, the Potency entry in experiment [1], in experiment [2], in [3], in experiment [19], in experiment [7] and in [8] was “inactive” in each case. The Potency result in [11], in experiment [12], in [14], in [15], in [16] and in experiment [17] was “inactive” throughout. Also, the Potency in experiment [6] is 60.1 µM (active) and inactive; in experiment [9] it was 48.2 µM (active) and inactive; in [20], 111 µM (active) and inactive; in [18], 27.1 µM (active) and inactive. Moreover, in experiment [10], the result was inactive. For the same molecule, in experiment [13], the activity change, positive = activation is -2.27% (inactive).

Consider `C=CCCCCCCCCCC`, for which the Potency result in [1], in experiment [2], in experiment [3], in experiment [4], in experiment [5] and in [19] was “inactive” each time. Also, the Potency entry in [9], in experiment [20], in experiment [11], in [14], in experiment [15] and in [16] was “inactive” in each case. In addition, the Potency result in experiment [17] and in experiment [18] was “inactive” each time. Moreover, the molecule was called inactive in [10].

On to `c1ccc2c(c1)ccc1ncccc12`, for which the Potency is 62.8 µM (active) and 35.6 µM (active) in experiment [1]; 54.1 µM (active) and 48.6 µM (active) in experiment [5]. Besides, the Potency entry in [2], in experiment [3], in [4], in [6], in experiment [7] and in experiment [8] was “inactive” each time. Moreover, the Potency entry in [9], in [20], in [11], in experiment [12], in experiment [14] and in experiment [15] was “inactive” each time. In addition, the Potency entry in experiment [16], in experiment [17] and in [18] was “inactive” throughout. The molecule was called inactive in experiment [10]. In [13], the activity change, positive = activation was -5.44% (inactive).
